Assays:
[1] = biological target: T1, Aspartate--tRNA(Asp/Asn) ligase (Mycobacterium tuberculosis (strain ATCC 25618 / H37Rv)) (UniProt P9WFW3); experiment: Assay for Asp RNA synthetase-1 from Mycobacterium tuberculosis; format: functional; parameters: scale not given: direction of the effect not stated beside the values; conditions: 30 µM; note: in the data most compounds retested in dose-response had high values
T1 sequence (whole entry): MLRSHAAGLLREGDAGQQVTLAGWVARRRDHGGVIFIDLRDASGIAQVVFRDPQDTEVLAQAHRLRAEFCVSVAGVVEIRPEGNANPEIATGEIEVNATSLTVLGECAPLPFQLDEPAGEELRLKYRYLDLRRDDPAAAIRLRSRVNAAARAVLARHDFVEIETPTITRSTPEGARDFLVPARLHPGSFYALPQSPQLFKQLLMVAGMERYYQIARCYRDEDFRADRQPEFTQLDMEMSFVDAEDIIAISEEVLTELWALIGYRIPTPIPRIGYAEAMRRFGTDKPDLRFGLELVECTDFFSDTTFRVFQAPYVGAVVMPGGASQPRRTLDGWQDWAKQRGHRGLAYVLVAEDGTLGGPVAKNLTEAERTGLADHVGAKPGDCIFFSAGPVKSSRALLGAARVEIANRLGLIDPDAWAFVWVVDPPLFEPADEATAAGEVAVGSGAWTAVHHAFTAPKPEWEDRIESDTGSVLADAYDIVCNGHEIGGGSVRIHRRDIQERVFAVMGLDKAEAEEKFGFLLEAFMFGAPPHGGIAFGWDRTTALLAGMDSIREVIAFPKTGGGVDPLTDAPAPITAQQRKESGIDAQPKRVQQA

[2] = biological target: Shiga toxin 2 (Escherichia coli O157:H7) (UniProt P09385+P09386); experiment: E. coli 0.157:H7 Shiga Toxin SOP - stx2 screening assay; format: functional; parameters: scale not given: direction of the effect not stated beside the values; conditions: 30 µM

Fc1ccc(CN2CCCC2c2cncc(-n3ccnc3)n2)cc1 (stereo not given)
Percent Effect [1]: 3.75%
Percent Effect [2]: 24.5%

CCc1noc(C)c1C(=O)N1CCCC1Cn1cc(C)cn1 (stereo not given)
Percent Effect [1]: 4.02%
Percent Effect [2]: 31.4%

Cc1ccc(-c2nc(CCNC(=O)NC3CCN(C)CC3)co2)cc1
Percent Effect [1]: -3.19%
Percent Effect [2]: 3.52%

Cc1cc(C)n(CC2CN(Cc3cccc(C(N)=O)c3)CCO2)n1 (stereo not given)
Percent Effect [1]: -8.8%
Percent Effect [2]: -5.62%

O=C(NCc1cc[nH]n1)N1CCCCC(N2CCCC2)C1 (stereo not given)
Percent Effect [1]: 2.84%
Percent Effect [2]: 14.9%

CN(C)C(=O)CN1C[C@@H]2CC[C@H](C1)N(C(=O)CCn1cncn1)C2
Percent Effect [1]: 1.04%
Percent Effect [2]: -6.26%

Cc1ccc(-c2nc(CN3CCc4nn(C)c(=O)cc4C3)no2)cc1
Percent Effect [1]: 5.81%
Percent Effect [2]: -0.113%

CC[C@@]1(O)CCN(C(=O)c2ccsc2)C[C@H]1O
Percent Effect [1]: -4.99%
Percent Effect [2]: -16.9%

Cc1cccc(-c2noc(CN3CCC(N4CCNC4=O)CC3)n2)c1
Percent Effect [1]: 0.152%
Percent Effect [2]: 11.2%

Cc1ccc(C(=O)N2C[C@@H]3COC[C@]3(COc3cccnc3)C2)cn1
Percent Effect [1]: 2.55%
Percent Effect [2]: -13.2%

CC1CN(CC2CCCCC2)CCN1c1ccc2nncn2n1 (stereo not given)
Percent Effect [1]: -1.32%
Percent Effect [2]: -96.5%

O=C(Nc1cn[nH]c1)c1ccc(O)nc1
Percent Effect [1]: -1.37%
Percent Effect [2]: 30.3%

CN(Cc1cccs1)C(=O)CN1CCCC1Cn1cncn1 (stereo not given)
Percent Effect [1]: 5.56%
Percent Effect [2]: -62.3%

N#Cc1ccccc1C(=O)N1CCC2(CC(=O)NC2=O)C1 (stereo not given)
Percent Effect [1]: -0.613%
Percent Effect [2]: -0.393%

O=C(NCCc1ccn(-c2ccccc2)n1)N1CCC1
Percent Effect [1]: 1.53%
Percent Effect [2]: -11.7%

CC(C)c1nc(C2CCCN(C(=O)Cc3cccnc3)C2)no1 (stereo not given)
Percent Effect [1]: -2.44%
Percent Effect [2]: 23.6%

Cc1nnc(N2C[C@@H](OCCCn3cccn3)[C@H]3OCCC[C@H]32)s1
Percent Effect [1]: -3.42%
Percent Effect [2]: -13.8%

CNc1snc(C)c1C(=O)N1CCCC(n2nc(C)cc2C)C1 (stereo not given)
Percent Effect [1]: -8.77%
Percent Effect [2]: -3.59%

CCOc1cc(CN(C)CCOC)ccc1OC(F)F
Percent Effect [1]: -3.33%
Percent Effect [2]: -67.7%

CCCn1ncc(CN2C[C@@H]3CCCN3C[C@@H]2CCSC)c1C
Percent Effect [1]: -1.92%
Percent Effect [2]: -13.3%

CCOc1ccccc1C(CC(=O)Nc1ccc(C)cn1)NC(C)=O (stereo not given)
Percent Effect [1]: -0.122%
Percent Effect [2]: 14.7%

CCc1nc(C2CCCN2CCc2ccccn2)no1 (stereo not given)
Percent Effect [1]: -4.14%
Percent Effect [2]: -69%

NC(=O)C1CN(C(=O)Nc2ccccc2-c2cccs2)CCO1 (stereo not given)
Percent Effect [1]: -9.88%
Percent Effect [2]: -14.7%

CCc1cnc(CN(C(C)=O)C2CCN(CCc3cnn(C)c3)C2)o1 (stereo not given)
Percent Effect [1]: -5.68%
Percent Effect [2]: 20.4%

Cn1cc(S(=O)(=O)N2CCCC2CC(=O)c2cccs2)cn1 (stereo not given)
Percent Effect [1]: 1.01%
Percent Effect [2]: -9.63%

Cc1nc(CN2CCCC(CCNS(C)(=O)=O)C2)c[nH]1 (stereo not given)
Percent Effect [1]: -4.89%
Percent Effect [2]: 13%

CCCN(CCO)C(=O)C1CCC(=O)N(CCc2ccc(Cl)cc2)C1 (stereo not given)
Percent Effect [1]: -4.04%
Percent Effect [2]: 18%

CNCC(=O)N1CCC(c2ccnc(Nc3ccc(C)cn3)n2)C1 (stereo not given)
Percent Effect [1]: 2.93%
Percent Effect [2]: -58.2%

Cc1nc(CN2C(=O)C[C@@H]3[C@@H]2CCN3C(=O)C2CCOCC2)cs1
Percent Effect [1]: -2.3%
Percent Effect [2]: -52.6%

Cc1cc(=O)n2ncnc2n1CC(O)c1cc(F)ccc1F (stereo not given)
Percent Effect [1]: 3.44%
Percent Effect [2]: 1.57%

CC(C)c1nc(N2CC(N3CCCCC3C)C2)c2cnn(C)c2n1 (stereo not given)
Percent Effect [1]: -2.71%
Percent Effect [2]: -37.8%

CC1c2ncc(CN3CCN(C)CC3)n2CCN1Cc1cccnc1 (stereo not given)
Percent Effect [1]: 1.75%
Percent Effect [2]: -23.1%

CC(=O)N1N=C(c2ccccc2)OC1C(=O)NCCc1cccc(Cl)c1 (stereo not given)
Percent Effect [1]: -3.19%
Percent Effect [2]: 19.6%

CC(C)c1ccc(OCn2ccc(C(=O)N3CCCC3)n2)cc1
Percent Effect [1]: 5.38%
Percent Effect [2]: -13.8%

CC(C)c1cc(NC(=O)CN2CCC(N3CCCCC3)CC2)on1
Percent Effect [1]: 0.301%
Percent Effect [2]: -28.7%

Cc1cc(C(=O)N2CCC3(CCCN(CC4CC4)C3=O)C2)c(C)n1C (stereo not given)
Percent Effect [1]: -1.12%
Percent Effect [2]: -7.28%

Cc1ccccc1C(=O)N1CCC(n2nnc3cc(F)ccc32)CC1
Percent Effect [1]: -5.01%
Percent Effect [2]: -1.06%

CC(C)Oc1ncc(C(=O)N2CCC(NC(=O)C3CC3)CC2)cc1Cl
Percent Effect [1]: -4.56%
Percent Effect [2]: -46.9%

Cn1cc(C2CCCN2Cc2csc(-c3ccsc3)n2)cn1 (stereo not given)
Percent Effect [1]: 7.77%
Percent Effect [2]: -5.27%

Cn1cnnc1CNC(=O)Nc1cc(C(F)(F)F)c[nH]c1=O
Percent Effect [1]: 1.79%
Percent Effect [2]: 27.2%

Cc1cnc(CN(C)C2CCN(CC(=O)Nc3nncs3)C2)o1 (stereo not given)
Percent Effect [1]: 3.17%
Percent Effect [2]: -13.8%

COc1cccc(COCC(=O)N2CCCC(n3ccnc3C)C2)c1 (stereo not given)
Percent Effect [1]: -4.19%
Percent Effect [2]: -2.47%

O=c1[nH]c(CCN2CCCC(Cn3cncn3)C2)nc2ccccc12 (stereo not given)
Percent Effect [1]: -3.23%
Percent Effect [2]: -25.8%

CCOCC(O)CN1CCN(C(=O)C2CC2)CC1 (stereo not given)
Percent Effect [1]: 1.82%
Percent Effect [2]: 21.4%

O=C(c1ccoc1)N1CC[C@H]2OCC[C@@]2(COc2ncccc2F)C1
Percent Effect [1]: -0.296%
Percent Effect [2]: 3.1%

CCc1csc(C2CCCN(C(=O)c3c[nH]c(C)n3)C2)n1 (stereo not given)
Percent Effect [1]: -0.0911%
Percent Effect [2]: -10.2%

COCCC(=O)N1CCCC2(CCC(=O)N2CCOC)CC1 (stereo not given)
Percent Effect [1]: 0.751%
Percent Effect [2]: -11.1%

CC(C)CC(=O)N1CCN(C(=O)N(C)C)CC2(CC(=O)N(C)C2)C1 (stereo not given)
Percent Effect [1]: 1.73%
Percent Effect [2]: 1.92%

Cc1nc(C)n(C2CCCN(C(=O)CCCn3ccnc3)C2)n1 (stereo not given)
Percent Effect [1]: -0.127%
Percent Effect [2]: -12.7%

COc1c(C)cnc(CN2CCC(N(C)C(C)C(N)=O)CC2)c1C (stereo not given)
Percent Effect [1]: -3.49%
Percent Effect [2]: -5%

COc1ccc(C2Nc3ccccc3C3=NCCCN32)cc1OC (stereo not given)
Percent Effect [1]: 3.81%
Percent Effect [2]: -2.36%

CCC1CN(CCC(=O)N(C)C)CCN1CCOC (stereo not given)
Percent Effect [1]: 2.89%
Percent Effect [2]: 22.5%

Cc1cc2n(n1)CC(CNC1CCN(c3ccc(F)cc3)CC1)CN2 (stereo not given)
Percent Effect [1]: 4.19%
Percent Effect [2]: -37.2%

CCc1cccc(N2CCC(NC(=O)c3ccc(=O)[nH]n3)CC2)c1
Percent Effect [1]: 3.83%
Percent Effect [2]: -1.12%

CC(C)n1ccnc1CN1CCCN(C(=O)c2cccnc2O)CC1
Percent Effect [1]: -2.15%
Percent Effect [2]: -43.9%

CC(C)(C)C(=O)Cn1nc(-c2ccccc2F)ccc1=O
Percent Effect [1]: -2.79%
Percent Effect [2]: -9.41%

Cc1cc(CN2CCN(C(c3ccccc3)c3ccccc3)CC2)no1
Percent Effect [1]: 0.857%
Percent Effect [2]: 10.7%

CCOCC(O)CN1CCN(C(=O)c2cnc3n[nH]c(C)c3c2)CC1 (stereo not given)
Percent Effect [1]: 1.04%
Percent Effect [2]: 30.1%

c1ccc(OCc2ccncc2)c(CNC2CCc3ncnn3C2)c1 (stereo not given)
Percent Effect [1]: -3.54%
Percent Effect [2]: -62.8%

c1ccc(OCCCN2CCN(c3ccc4nncn4n3)CC2)cc1
Percent Effect [1]: -0.637%
Percent Effect [2]: -81.9%

O=C1CCC2(CCN(Cc3nccs3)CC2)N1Cc1ccccc1
Percent Effect [1]: -2.78%
Percent Effect [2]: 13.1%

CC(=O)N1CCN(C(=O)c2cnn(-c3ccccc3Cl)c2)CC1
Percent Effect [1]: 4.65%
Percent Effect [2]: 14.3%

CC(C)c1nnc2ccc(N3CCC(C(N)=O)CC3)nn12
Percent Effect [1]: -3.92%
Percent Effect [2]: -20.5%

CNC(=O)CSc1cnn(CC(=O)Nc2cccc(Cl)c2C)c(=O)c1Cl
Percent Effect [1]: -5.35%
Percent Effect [2]: -8.91%

Cc1ccccc1CSc1nc(N)cc(N2C[C@H](O)[C@@H](N(C)C)C2)n1
Percent Effect [1]: 3.57%
Percent Effect [2]: 14.8%

Cc1cccc(CN2CCc3c(nc(N4CCC(C)CC4)[nH]c3=O)C2)n1
Percent Effect [1]: -2.78%
Percent Effect [2]: 10.7%

O=C(CN1CCCC1Cn1cncn1)NC(C1CC1)C1CC1 (stereo not given)
Percent Effect [1]: 2.42%
Percent Effect [2]: -2.93%

CN(Cc1cccnc1)CC1CCCN1c1cccnn1 (stereo not given)
Percent Effect [1]: 1.15%
Percent Effect [2]: 6%

CC(C)CCOCCNC(=O)Nc1cc(C(F)(F)F)c[nH]c1=O
Percent Effect [1]: 1.4%
Percent Effect [2]: 5.72%

CN1CCN(C(=O)c2cncc(CC3CCCN(C)C3)c2)CC1 (stereo not given)
Percent Effect [1]: -1.68%
Percent Effect [2]: -19.2%

N#Cc1cc(NC(=O)c2ccccc2)ccc1N1CCC(O)CC1
Percent Effect [1]: -1.51%
Percent Effect [2]: -18.7%

Cn1cc(C(=O)N2C[C@@H]3COC[C@]3(COCc3cccnc3)C2)cn1
Percent Effect [1]: -0.306%
Percent Effect [2]: -6.37%

c1ccc(Cc2noc(CNC3CCc4ncnn4C3)n2)cc1 (stereo not given)
Percent Effect [1]: -0.932%
Percent Effect [2]: 2.15%

CCC1CN(CC(=O)N2CCC2)CCN1CCOC (stereo not given)
Percent Effect [1]: 7.2%
Percent Effect [2]: 9.62%

Cc1cccnc1NC(=O)C(C)Cn1nc(C(F)(F)F)cc1C (stereo not given)
Percent Effect [1]: -2.9%
Percent Effect [2]: -1.69%

Source: ChEMBL document CHEMBL3988442, “University of Dundee, Small-Polar-MMV Screening Library” (2021)
